Screening data (PubChem)
Hits are enriched below; roughly 4.1% of the tested compounds scored in any of these assays.
CaV13 FRET inh = Primary screen for inhibitors of IQ motif and Ca2+-dependent inactivation inhibitor domain binding in CACNA1D, Förster resonance energy transfer in living cells, … | HEK cells, CFP/YFP FRET ICDI-IQ, plate reader, 10 min; percent FRET-ratio fall versus neutral wells | inhibition, % at 12.3 µM | hit rate 0.098% among 340,000 | AID 743397;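 active = mean replicate inhibition of at least 30% and at least 1% of replicates passing that level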;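 note: 0% = median of the neutral control wells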
IDE inh = human IDE inhibitors in live cells, primary screen, fluorescence polarization, HEK cells, FAbetaB substrate; AID 434962, 2010; hit rate 0.41% among 320,000; FAbetaB cleavage; inhibition, % at 5.59 µM; Insulin-degrading enzyme (Homo sapiens), P14735;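 active = percent inhibition above the average of all tested compounds plus 3 SD, set per screening campaign, cut at about 16% in these data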;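 note: IDE supplied by intact live HEK cells; FP after avidin binding of uncleaved biotin substrate so inhibition keeps polarization high; 0% = DMSO wells and 100% = 60 µM reference IDE inhibitor Ii1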
PolyA inhibitor = polyadenylation inhibitors in yeast reporter cells, primary screen, luminescence, S. cerevisiae. S. cerevisiae SKY197-pL101 polyadenylation reporter, beta-gal luminescence; efflux-impaired pdr1/pdr3 knockout yeast; score 100 = 6 SD above DMSO. activity score, % at 12 µM. hit rate 0.02% among 300,000. AID 1875, 2009;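 active = lowest replicate activity score at least 50, where 100 means six control SD above control mean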;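 note: yeast exposed to compound for 9 h at 30 °C; higher score means more reporter readthrough which indicates perturbed polyadenylation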
ALR inh = inhibitors of human ALR sulfhydryl oxidase, primary screen, biochemical, H2O2 detection, HRP-luminol luminescence, single point; FAD-linked sulfhydryl oxidase ALR (Homo sapiens), P55789; purified ALR, DTT oxidation; inhibition, % (no concentration beside the values); hit rate 3.8% among 290,000; AID 485317, 2010;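 active = mean replicate inhibition above about 79%, with every replicate also reaching it, limit read from the data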
Target sequence (P55789 whole entry, looked up): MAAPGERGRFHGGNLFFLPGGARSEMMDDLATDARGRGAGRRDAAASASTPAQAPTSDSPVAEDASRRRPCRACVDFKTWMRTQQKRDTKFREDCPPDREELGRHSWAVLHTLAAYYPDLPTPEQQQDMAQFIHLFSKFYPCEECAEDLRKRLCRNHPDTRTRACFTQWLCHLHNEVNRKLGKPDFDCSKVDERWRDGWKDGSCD
PfM18AAP inh = PfM18AAP inhibitors, malaria aminopeptidase, primary screen, biochemical, QFRET, recombinant enzyme; M18 aspartyl aminopeptidase (Plasmodium falciparum 3D7); hit rate 1.2% among 290,000; inhibition, % at 7.35 µM; H-Glu-NHMec fluorogenic cleavage;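 active = inhibition above the campaign mean inhibition over all tested compounds plus 3 SD, cut at about 28% in these data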;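 note: 0% = plate median of test compound wells and 100% = 2 mM ZnCl2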
IDE cell activ = human IDE activators in live cells, primary screen, fluorescence polarization, HEK cells, FAbeta-B substrate. activation, % at 5.96 µM. FAbeta-B cleavage; 0% vehicle, 100% cell-free pure enzyme wells. Insulin-degrading enzyme (Homo sapiens), P14735. hit rate 0.073% among 340,000;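 active = activation above the mean of all tested compounds plus 3 SD, set per screening campaign, cut at about 17% in these data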
* = called active by the depositor; . = no result given.

SMILES | CaV13 FRET inh | IDE inh | PolyA inhibitor | ALR inh | PfM18AAP inh | IDE cell activ
Cc1cc(=O)oc2c3c4c(cc12)OCCN4CCC3 | 19 | -1 | -9 | 97* | 6 | -4
CCOC(=O)c1ccc(S(=O)(=O)NNC(=O)c2cccc(N(C)C)c2)cc1 | -3 | 4 | 6 | 82* | 24 | 7
COCCCn1cc(C(=O)c2cc(OC)ccc2OCC(=O)N2CCCCC2C)cc(C#N)c1=O (stereo unspecified) | 3 | 4 | -2 | 0 | 0 | 1
COc1cccc(-c2nc(CS(=O)CC(=O)O)c(C)o2)c1 (stereo unspecified) | -7 | -1 | 0 | 99* | -2 | 8
COc1ccc(CCNS(=O)(=O)c2ccc(Br)s2)cc1 | -6 | -2 | 13 | -9 | 4 | 6
O=c1c2cc(Br)ccc2[nH]c(=S)n1Cc1ccccc1 | -20 | 1 | -23 | . | 6 | 5
CC(=O)CSc1nc2ccc(Nc3nc(N4CCOCC4)nc(N4CCOCC4)n3)cc2s1 | -6 | 1 | -10 | 99* | 3 | 2
Cc1cc(C(F)F)n2nc(C(=O)Nc3cccnc3Cl)nc2n1 | -5 | -3 | -18 | -4 | -16 | 3
CCOc1ccc(NC(=O)COC(=O)c2c[nH]c3ccccc23)cc1 | -5 | . | . | . | . | .
Oc1ccc(Nc2nc(-c3ccccc3)nc3ccccc23)cc1 | . | -13 | -19 | 98* | -24 | 1
O=c1oc2ccccc2cc1NCc1ccccc1O | -1 | -1 | -4 | 96* | 5 | -6
COc1cc(CNn2cn[nH]c2=S)cc(Cl)c1OCc1ccc(F)cc1 | -5 | -2 | 5 | 97* | 9 | -7
CSCC[C@H](NC(=O)C1=NN(c2c(F)c(F)cc(F)c2F)C(=O)CC1)c1nc2ccccc2[nH]1 | -7 | -1 | -11 | -2 | 2 | 4
CC(=O)Nc1ccc(OCC(O)Cn2ccnc2C)cc1 (stereo unspecified) | -6 | -1 | 4 | . | -1 | 2
Cc1ccc(N2C(=O)CN(Cc3cccs3)C2=S)cc1C | -6 | -8 | -6 | 96* | -2 | 0
O=C(/C=C/c1ccccc1)N1CCN(CCN2C(=O)c3cccc4cccc(c34)C2=O)CC1 | -3 | 9 | 6 | 2 | 5 | 3
C[C@@H]1CN([C@@H](C)CO)C(=O)CCCn2nncc2CO[C@@H]1CN(C)C(=O)Nc1ccccc1 | -3 | . | . | . | . | .
Nc1nnc(SCC(=O)Nc2ccc(S(=O)(=O)N3CCOCC3)cc2)s1 | -8 | 9 | 15 | 96* | -5 | 3
CC(=O)Nc1nc2c(F)cccc2s1 | -3 | -2 | -5 | -4 | 1 | 0
CCOC(=O)COc1ccc(Br)cc1/C=C/c1[nH]c(=O)[nH]c(=O)c1[N+](=O)[O-] | 1 | -4 | 14 | 97* | 14 | -4
N[C@H](CSCc1ccccc1)C(=O)Nc1ccc([N+](=O)[O-])cc1 | -6 | 3 | -11 | . | 11 | 3
CCCn1ncc2c(Nc3ccc(C)c(C)c3)ncnc21 | -5 | 5 | -9 | 96* | 2 | -11
COc1cccc2c(Nc3ccccc3C)cc(C)nc12 | -6 | 1 | 2 | -5 | 2 | 5
Cc1ccc(C(=O)N/C(=C\c2ccccc2F)c2nc(=S)[nH][nH]2)cc1 | -4 | 1 | -13 | 98* | 5 | 8
CCCn1nnnc1NCc1cccc(OC)c1 | -5 | 0 | -1 | -2 | 0 | 3
SMILES | CaV13 FRET inh | IDE inh | PolyA inhibitor | ALR inh | PfM18AAP inh | IDE cell activ
COc1ccc(-n2c(SCC(=O)Nc3cccc4ccccc34)nc(O)cc2=O)cc1 | -5 | 2 | 0 | 99* | -1 | 5
CC1(C)Cc2cccc(OCC(=O)N3CCN(S(=O)(=O)c4ccccc4)CC3)c2O1 | -5 | 1 | -14 | -4 | -8 | 0
O=C(N1CCOCC1)N1CCN(c2ccccc2)CC1 | -3 | 2 | 2 | 54 | 0 | -3
CCN(CCNCC(O)COc1ccccc1C(C)C)c1cccc(C)c1 (stereo unspecified) | -18 | -2 | 13 | 99* | 3 | 6
CN1C=CC=C/C1=C1/SC(=S)N(Cc2ccccc2)C1=O | -6 | -4 | 5 | 99* | 1 | 8
COc1ccc(-c2nc(N)n[nH]2)cc1OC | . | 0 | 4 | 3 | -13 | 2
COc1ccc(-n2c(SCC(=O)Nc3ccc(NC(C)=O)cc3)nc3ccccc3c2=O)cc1 | -5 | -5 | -15 | . | -6 | -4
Cn1cnc2cc(NCc3ccc(Cl)cc3)ccc21 | 3 | -5 | -18 | 94* | 6 | 6
CN(C)/C=N/c1sc2c(c1C#N)CCC2 | -9 | -1 | 1 | 87* | 7 | 0
c1ccc2c(CSc3ncnc4nc[nH]c34)cccc2c1 | -3 | 5 | 6 | 98* | -6 | -4
O=C(c1ccccn1)N1CCCC(N2CCN(c3ccccc3)CC2)C1 (stereo unspecified) | -7 | -5 | 5 | 69 | 2 | 3
CCCCCC[n+]1ccccc1/C=C/c1ccc(N(C)C)cc1 | -50 | . | . | . | . | .
S=c1[nH]nc(Cc2ccccc2)n1-c1ccccc1 | -5 | 1 | 6 | 87* | 16 | -13
O=C(Nc1ccccc1N1CCN(C(=O)c2ccc(Cl)cc2)CC1)c1cccnc1 | -5 | 2 | -9 | -14 | -12 | -7
Cn1c(CC(=O)Nc2ccccc2F)nnc1SCC(=O)NC1CCCCC1 | -3 | 0 | -16 | 8 | 5 | 2
CCc1c(O)nc(SCC(=O)Nc2nc3ccccc3s2)n(C2CCCCC2)c1=O | -5 | -2 | -12 | 92* | 2 | -3
NNC(=O)c1cc(-c2ccccc2)sc1N | -5 | 3 | -6 | 97* | 15 | -6
Cc1cccc(C(=O)Nc2nnc(S(=O)(=O)N(C)Cc3ccco3)s2)c1 | -6 | -4 | -10 | 94* | -6 | 3
Cc1ccc(/C(O)=C2/C(=O)C(=O)OC2c2ccc(Cl)cc2)cc1 (stereo unspecified) | -7 | 2 | 3 | 92* | 4 | 2
